Results as given in ChEMBL document CHEMBL3988442, “University of Dundee, Small-Polar-MMV Screening Library” (2021).
For some assays here: Entries with a potency or affinity are not part of this list.

What was measured:
Design in all cases: scale not given: direction of the effect not stated beside the values
[1] = molecular target: Protein translocase subunit SecA (Escherichia coli (strain K12)) (UniProt P10408); assay: Assay to Identify E. coli SecA ATPase Inhibitors; format: functional; conditions: 30 µM
Protein translocase subunit SecA (Escherichia coli (strain K12)), sequence (P10408 whole entry): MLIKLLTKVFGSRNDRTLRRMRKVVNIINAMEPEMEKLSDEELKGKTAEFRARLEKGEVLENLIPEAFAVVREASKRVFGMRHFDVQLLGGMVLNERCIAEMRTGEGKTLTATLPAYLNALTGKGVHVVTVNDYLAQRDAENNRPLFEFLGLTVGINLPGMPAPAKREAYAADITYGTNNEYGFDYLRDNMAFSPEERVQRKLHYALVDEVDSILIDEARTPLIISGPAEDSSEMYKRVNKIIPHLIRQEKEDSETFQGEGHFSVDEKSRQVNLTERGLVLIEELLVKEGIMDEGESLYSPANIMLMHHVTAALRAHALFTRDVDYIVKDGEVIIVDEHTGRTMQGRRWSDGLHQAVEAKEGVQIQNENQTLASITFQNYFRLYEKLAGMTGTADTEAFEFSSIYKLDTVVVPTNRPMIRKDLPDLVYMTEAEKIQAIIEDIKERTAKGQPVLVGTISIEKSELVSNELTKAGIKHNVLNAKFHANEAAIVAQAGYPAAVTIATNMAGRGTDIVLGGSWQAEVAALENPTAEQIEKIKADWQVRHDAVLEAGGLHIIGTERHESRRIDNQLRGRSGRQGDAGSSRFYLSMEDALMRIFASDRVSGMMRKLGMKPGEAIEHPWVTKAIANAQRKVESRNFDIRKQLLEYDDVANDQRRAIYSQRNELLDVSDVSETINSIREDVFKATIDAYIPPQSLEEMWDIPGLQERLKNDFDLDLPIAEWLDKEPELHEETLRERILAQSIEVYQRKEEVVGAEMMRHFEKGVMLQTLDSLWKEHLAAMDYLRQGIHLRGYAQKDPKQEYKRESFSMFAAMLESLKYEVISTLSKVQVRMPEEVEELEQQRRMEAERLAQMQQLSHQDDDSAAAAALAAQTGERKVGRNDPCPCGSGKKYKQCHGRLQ

[2] = molecular target: T1, Ubiquitin-activating enzyme e1, putative (Leishmania donovani (strain BPK282A1)) (UniProt E9BSI1); assay: Leishmania donovani Ubiquitin Activating Enzyme (LdE1); format: functional; conditions: 30 µM
T1 sequence (whole entry): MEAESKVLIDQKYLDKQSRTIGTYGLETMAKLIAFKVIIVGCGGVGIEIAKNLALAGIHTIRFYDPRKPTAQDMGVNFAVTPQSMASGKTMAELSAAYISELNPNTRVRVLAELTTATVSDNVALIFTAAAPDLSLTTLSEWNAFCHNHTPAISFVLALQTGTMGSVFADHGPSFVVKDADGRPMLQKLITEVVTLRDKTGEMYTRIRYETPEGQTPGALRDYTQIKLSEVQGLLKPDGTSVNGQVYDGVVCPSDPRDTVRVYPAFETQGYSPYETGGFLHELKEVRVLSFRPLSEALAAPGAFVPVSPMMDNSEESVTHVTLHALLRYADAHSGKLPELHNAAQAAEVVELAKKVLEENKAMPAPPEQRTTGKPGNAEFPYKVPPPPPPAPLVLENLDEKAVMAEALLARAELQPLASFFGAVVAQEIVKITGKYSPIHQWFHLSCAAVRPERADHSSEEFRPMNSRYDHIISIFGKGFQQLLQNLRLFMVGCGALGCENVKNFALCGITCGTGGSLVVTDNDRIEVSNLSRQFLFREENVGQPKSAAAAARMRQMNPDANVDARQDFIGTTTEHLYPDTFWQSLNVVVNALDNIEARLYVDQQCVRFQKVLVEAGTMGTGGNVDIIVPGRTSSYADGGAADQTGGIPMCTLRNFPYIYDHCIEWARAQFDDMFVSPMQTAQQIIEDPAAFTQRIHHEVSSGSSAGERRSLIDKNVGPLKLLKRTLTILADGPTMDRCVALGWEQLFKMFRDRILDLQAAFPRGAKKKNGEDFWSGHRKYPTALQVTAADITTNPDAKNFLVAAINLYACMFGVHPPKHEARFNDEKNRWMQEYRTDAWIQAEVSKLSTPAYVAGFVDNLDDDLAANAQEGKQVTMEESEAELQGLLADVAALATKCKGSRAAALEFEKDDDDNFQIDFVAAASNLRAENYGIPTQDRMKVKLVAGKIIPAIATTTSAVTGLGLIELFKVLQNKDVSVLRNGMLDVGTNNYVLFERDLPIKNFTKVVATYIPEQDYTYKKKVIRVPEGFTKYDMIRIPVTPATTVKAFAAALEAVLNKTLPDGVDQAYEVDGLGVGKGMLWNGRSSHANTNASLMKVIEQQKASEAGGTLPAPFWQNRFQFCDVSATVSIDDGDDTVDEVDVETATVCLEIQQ

[3] = molecular target: AMP-activated protein kinase, AMPK (Homo sapiens) (UniProt P54646+O43741+P54619+Q9UGJ0+Q9Y478+Q13131+Q9UGI9); assay: AMP-dependent Kinase enzyme assay. An in vitro enzyme assay that detects ADP turnover that is directly proportional to AMPK activity. This uses naive AMPK that is activated during the assay with MK-8722; format: functional; conditions: 30 µM
[4] = molecular target: Sialic acid-binding Ig-like lectin 9 (Homo sapiens) (UniProt Q9Y336); assay: Hs-Siglec9 ALPHAscreen SOP 20170721; conditions: 10 µM
Sialic acid-binding Ig-like lectin 9 (Homo sapiens), sequence (Q9Y336 whole entry): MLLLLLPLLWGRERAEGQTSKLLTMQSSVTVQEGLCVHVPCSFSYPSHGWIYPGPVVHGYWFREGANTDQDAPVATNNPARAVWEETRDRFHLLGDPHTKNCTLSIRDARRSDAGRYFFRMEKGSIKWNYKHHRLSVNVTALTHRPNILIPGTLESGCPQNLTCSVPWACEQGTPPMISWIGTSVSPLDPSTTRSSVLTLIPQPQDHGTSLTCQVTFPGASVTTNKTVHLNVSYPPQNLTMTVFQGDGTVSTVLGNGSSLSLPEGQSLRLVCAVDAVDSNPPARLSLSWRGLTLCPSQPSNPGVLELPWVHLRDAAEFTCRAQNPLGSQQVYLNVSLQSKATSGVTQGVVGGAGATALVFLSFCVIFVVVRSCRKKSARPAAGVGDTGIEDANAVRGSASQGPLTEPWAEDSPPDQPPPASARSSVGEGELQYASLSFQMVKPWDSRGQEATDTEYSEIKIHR

Trypanosoma cruzi = assay: Trypanosoma cruzi phosphomannomutase and mannose-1-phosphate guanylyltransferase assay; format: functional; conditions: 10 µM
[5] = molecular target: T2, Arginase-2, mitochondrial (Homo sapiens) (UniProt P78540); assay: in vitro enzyme assay to detect the production of urea directly proportional to the activity of Arginase II; format: functional; conditions: 33.3 µM; note: in the data most compounds retested in dose-response had high values
T2 sequence (whole entry): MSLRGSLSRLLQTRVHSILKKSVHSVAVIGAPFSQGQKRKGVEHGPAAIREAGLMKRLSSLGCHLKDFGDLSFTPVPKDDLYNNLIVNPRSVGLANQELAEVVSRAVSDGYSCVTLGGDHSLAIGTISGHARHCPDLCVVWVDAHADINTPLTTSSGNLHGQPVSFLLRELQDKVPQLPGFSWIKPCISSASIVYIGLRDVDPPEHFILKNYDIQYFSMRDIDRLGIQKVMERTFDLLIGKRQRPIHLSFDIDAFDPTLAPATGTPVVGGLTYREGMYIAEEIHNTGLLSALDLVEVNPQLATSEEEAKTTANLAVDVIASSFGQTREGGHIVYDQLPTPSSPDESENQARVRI

[6] = molecular target: T3, Proteasome subunit beta (Trypanosoma cruzi) (UniProt O96673); assay: Trypanosoma cruzi proteasome chymotrypsin-like activity (TcProtChymo) assay.; note: in the data most compounds retested in dose-response had high values; format: functional; conditions: 9.37 µM
T3 sequence (whole entry): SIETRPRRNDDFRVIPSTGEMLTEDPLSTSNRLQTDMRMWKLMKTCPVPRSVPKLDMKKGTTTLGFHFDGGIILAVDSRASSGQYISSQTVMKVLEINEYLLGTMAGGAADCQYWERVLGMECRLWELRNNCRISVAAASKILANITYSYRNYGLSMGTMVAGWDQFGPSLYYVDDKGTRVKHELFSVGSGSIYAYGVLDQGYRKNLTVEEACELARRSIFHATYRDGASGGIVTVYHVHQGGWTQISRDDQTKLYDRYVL

Homo sapiens = species: Homo sapiens; assay: To identify inhibition of the IFN signalling (Jak-Stat) pathway via expression of an eGFP reporter gene under the control of an IFN-stimulated response element (ISRE) containing MxA promoter.; format: functional; conditions: 30 µM
[7] = molecular target: T4, Tyrosyl-tRNA synthetase, putative (Trypanosoma cruzi (strain CL Brener)) (UniProt Q4DSP6); assay: Trypanosoma cruzi tyrosyl tRNA synthetase (TcYRS) _High Tyrosine SOP; format: functional; conditions: 30 µM; note: in the data most compounds retested in dose-response had high values
T4 sequence (whole entry): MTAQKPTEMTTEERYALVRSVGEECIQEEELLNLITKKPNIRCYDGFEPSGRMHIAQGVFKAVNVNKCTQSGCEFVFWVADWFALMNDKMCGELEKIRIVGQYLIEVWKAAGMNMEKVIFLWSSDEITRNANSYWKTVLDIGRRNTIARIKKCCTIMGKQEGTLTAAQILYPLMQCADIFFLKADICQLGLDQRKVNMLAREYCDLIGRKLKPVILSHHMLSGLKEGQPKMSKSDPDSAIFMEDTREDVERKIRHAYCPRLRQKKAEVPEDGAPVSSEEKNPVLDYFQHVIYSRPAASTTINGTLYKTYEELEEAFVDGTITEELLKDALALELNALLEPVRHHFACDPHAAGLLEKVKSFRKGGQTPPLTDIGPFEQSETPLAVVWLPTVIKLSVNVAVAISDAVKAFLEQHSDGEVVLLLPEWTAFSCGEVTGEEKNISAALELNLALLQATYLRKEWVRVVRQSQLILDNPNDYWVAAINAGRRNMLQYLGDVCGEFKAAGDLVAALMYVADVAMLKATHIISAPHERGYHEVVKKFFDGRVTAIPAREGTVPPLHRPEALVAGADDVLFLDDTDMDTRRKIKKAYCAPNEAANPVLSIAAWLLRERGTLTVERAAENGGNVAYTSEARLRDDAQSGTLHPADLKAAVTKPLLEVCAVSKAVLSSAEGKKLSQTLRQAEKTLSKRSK

[8] = molecular target: T4, Tyrosyl-tRNA synthetase, putative (Trypanosoma cruzi (strain CL Brener)); assay: Trypanosoma cruzi tyrosyl tRNA synthetase (TcYRS) SOP; format: functional; conditions: 30 µM
[9] = molecular target: Chromo domain-containing protein 1 (Saccharomyces cerevisiae (strain ATCC 204508 / S288c) (Baker's yeast)) (UniProt P32657); assay: ScCHD-1 Enzyme Inhibition Assay; format: functional; conditions: 30 µM; note: in the data most compounds retested in dose-response had high values
Chromo domain-containing protein 1 (Saccharomyces cerevisiae (strain ATCC 204508 / S288c) (Baker's yeast)), sequence (P32657 whole entry, the tested form may be a part): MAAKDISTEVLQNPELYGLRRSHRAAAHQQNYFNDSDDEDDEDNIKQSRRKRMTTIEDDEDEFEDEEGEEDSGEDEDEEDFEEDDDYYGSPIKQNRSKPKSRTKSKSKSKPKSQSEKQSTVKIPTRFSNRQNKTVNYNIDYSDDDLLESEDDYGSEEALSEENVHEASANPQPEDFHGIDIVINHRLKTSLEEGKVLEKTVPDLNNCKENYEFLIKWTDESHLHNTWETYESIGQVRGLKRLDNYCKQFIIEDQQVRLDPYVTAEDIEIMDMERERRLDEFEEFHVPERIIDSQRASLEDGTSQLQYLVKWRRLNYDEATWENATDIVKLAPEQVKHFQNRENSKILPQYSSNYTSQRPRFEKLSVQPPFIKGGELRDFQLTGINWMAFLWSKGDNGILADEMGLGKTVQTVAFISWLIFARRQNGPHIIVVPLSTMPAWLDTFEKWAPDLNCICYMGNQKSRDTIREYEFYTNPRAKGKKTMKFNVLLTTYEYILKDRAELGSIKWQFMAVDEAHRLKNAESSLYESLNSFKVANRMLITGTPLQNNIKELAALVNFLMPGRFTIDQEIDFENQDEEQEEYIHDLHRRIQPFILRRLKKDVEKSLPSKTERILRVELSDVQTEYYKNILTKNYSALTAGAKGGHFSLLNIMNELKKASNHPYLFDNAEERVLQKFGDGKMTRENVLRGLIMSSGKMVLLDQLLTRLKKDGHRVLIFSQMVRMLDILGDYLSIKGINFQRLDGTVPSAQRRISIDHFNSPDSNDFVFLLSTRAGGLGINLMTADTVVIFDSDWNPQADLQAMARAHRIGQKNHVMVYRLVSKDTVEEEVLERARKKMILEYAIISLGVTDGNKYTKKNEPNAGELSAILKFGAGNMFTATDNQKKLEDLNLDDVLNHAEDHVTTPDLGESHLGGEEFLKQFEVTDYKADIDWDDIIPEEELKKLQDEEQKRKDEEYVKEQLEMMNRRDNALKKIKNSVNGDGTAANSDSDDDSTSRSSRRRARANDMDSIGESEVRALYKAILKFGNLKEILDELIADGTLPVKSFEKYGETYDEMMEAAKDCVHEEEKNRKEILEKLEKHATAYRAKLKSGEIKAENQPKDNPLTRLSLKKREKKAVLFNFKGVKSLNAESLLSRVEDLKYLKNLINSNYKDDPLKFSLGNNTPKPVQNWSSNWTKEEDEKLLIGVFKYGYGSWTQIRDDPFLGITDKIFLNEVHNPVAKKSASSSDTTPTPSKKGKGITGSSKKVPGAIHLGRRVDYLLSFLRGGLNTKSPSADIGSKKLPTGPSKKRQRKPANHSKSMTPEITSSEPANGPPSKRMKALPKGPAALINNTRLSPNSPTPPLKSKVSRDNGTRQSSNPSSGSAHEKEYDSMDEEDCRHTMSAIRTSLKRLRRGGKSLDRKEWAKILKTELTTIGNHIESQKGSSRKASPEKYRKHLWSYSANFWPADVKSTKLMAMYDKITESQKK

SMILES	Percent Effect [1] [%]	Percent Effect [2] [%]	Percent Effect [3] [%]	Percent Effect [4] [%]	Percent Effect (Trypanosoma cruzi) [%]	Percent Effect [5] [%]	Percent Effect [6] [%]	Percent Effect (Homo sapiens) [%]	Percent Effect [7] [%]	Percent Effect [8] [%]	Percent Effect [9] [%]
COc1ncccc1C(=O)N1CCC(CNC(C)=O)CC1	-4.18	5.33	-0.618	3.6	-2.43	1.56	6.28	-6.88	4.92	13.6	-5.96
COCCNC(=O)Cn1nc(C(C)C)c2cnn(C(C)(C)C)c2c1=O	-2.65	5.48	-1.93	5.56	3.72	-1.36	17.6	15.1	8.6	15	-6.24
CCNC(=O)N1CCCC(c2noc(CC)n2)C1 (configuration not stated)	-3.36	13	3.81	9.2	4.6	3.16	5.09	7.39	5.71	11.8	-13.2
Cc1ccc(NC2CCN(C(=O)Cc3csc(C)n3)CC2)nn1	-0.935	21.6	-5.18	-3.82	-8.02	1.2	18.6	4.91	7.39	16.1	-4.45
O=C(NCCO)C1(Cc2cc(-c3ccc(F)cc3F)no2)CCOCC1	-2.99	12.2	14.6	-1.56	0.988	1.16	15.8	23.3	0	6.49	-16.7
Cc1cnn(CCC(=O)N2CCCC(c3nc(C)no3)C2)c1 (configuration not stated)	-3.87	24.3	-8.95	-1.06	5.94	-4.41	16.9	11.1	4.43	23.5	-10.1
Cc1nc(C)n(CC2CCCN(c3ncnc4c3CCC4)C2)n1 (configuration not stated)	-4.39	0	0.226	-3.72	-4.25	-2.81	-2.88	64.3	-2.46	-8.64	4.82
CCn1ccnc1CN1CCCC(CO)(Cc2cccc(Cl)c2)C1 (configuration not stated)	-5.53	2.7	-2.31	28.9	3.23	-1.24	3.18	-2.28	2.15	11.1	-1.59
Cc1cc(C2CCCN2CC(=O)N(CCC#N)c2ccccc2F)on1 (configuration not stated)	-2.04	10.8	-3.15	8.81	4.18	-4.99	19.4	8.68	3.96	23.2	-6.79
Cc1nn(C)cc1CN(C)Cc1cc2c(cc1OC(F)F)OCO2	-4.54	0	-4.17	-1.2	1.07	-0.744	-3.18	-8.11	-1.07	3.7	-3.28
CCN(CC)S(=O)(=O)N1CCCC(c2cccc(C(=O)O)c2)C1 (configuration not stated)	-3.72	16.2	-6.67	19.8	6.56	0.952	10.9	5.56	6.88	17.1	-5.44
Cc1csc(N2CCN(CCc3ccccn3)CC2C)n1 (configuration not stated)	-0.657	8.22	-7.28	9.14	6.07	-3.64	4.79	17.9	4.3	5	-1.43
CC(=O)N1CCC2(CCCN(C(=O)c3ccccc3)C2)C1 (configuration not stated)	-2.42	0	11	-1.1	-1.57	3.03	1.85	-0.0486	2.13	1.28	5.13
OCCn1cc(CN2CCN(CCOc3ccccc3)CC2)cn1	-4.31	8.11	-1.96	0.413	-4.36	1.29	11.3	3.13	2.97	3.66	-2.48
CN(Cc1cc2c(cc1OC(F)F)OCO2)Cc1nccn1C	-4.78	2.7	-4.36	4	1.27	-0.744	5.58	0.0596	3.23	6.17	-1.72
Cc1cccc(NC2CCN(C(=O)Nc3cc(C)on3)CC2)n1	-3.9	12.7	-3.67	8.79	5.57	0.76	1.39	-22.6	4.43	16.5	-8.82
O=C(NCCNc1ncccn1)C1CCN(CC(F)(F)F)CC1	-4.28	18.9	5.29	1.52	-6.51	0.802	18.9	20.5	7.39	11.1	-4.74
CCc1cnc2c(c1NCc1ccncc1)c(=O)n(C)c(=O)n2C	0.985	8.22	-0.992	-0.488	-4.5	5	13.1	14.7	6.45	10	-4.37
NC(=O)C1CCCN(Cc2c(-c3ccco3)[nH]c3ncccc23)C1 (configuration not stated)	-1.81	12.2	-2.48	1.48	-3.16	1.16	9.83	23.8	7.53	14.3	-8.85
CCC(CC)C(CNC(=O)Nc1cc(C)nn1C)N1CCOCC1 (configuration not stated)	-4.23	17.7	3.07	-7.11	9.54	-5.32	9.75	4.35	8.37	11.4	-9.76
Cc1cn2c(n1)CCC(NC(=O)CCn1cncn1)C2 (configuration not stated)	-8.14	5.26	-6.54	-5.36	-3.64	-2.88	10.4	-0.843	-1.48	1.24	7.18
CCN(CC1CCCO1)C(=O)Nc1cc(C(=O)OC)ccc1F (configuration not stated)	-2.67	7.59	1.58	13.4	-1.98	1.9	2.21	0.11	3.45	8.86	-8.28
